FAS-TE inh: FAS thioesterase (human) inhibition. recombinant FAS-TE, OMFH fluorogenic substrate, fluorescence endpoint. P49327. inhibition, % at 15 µM. hit rate 0.67% among 360,000;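 active = compounds whose normalised, plate-corrected inhibition of enzyme fluorescence in the single-dose primary screen is 50% or more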;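 also: 0% = DMSO with enzyme and 100% = substrate without enzyme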
Target sequence (P49327 whole entry, looked up): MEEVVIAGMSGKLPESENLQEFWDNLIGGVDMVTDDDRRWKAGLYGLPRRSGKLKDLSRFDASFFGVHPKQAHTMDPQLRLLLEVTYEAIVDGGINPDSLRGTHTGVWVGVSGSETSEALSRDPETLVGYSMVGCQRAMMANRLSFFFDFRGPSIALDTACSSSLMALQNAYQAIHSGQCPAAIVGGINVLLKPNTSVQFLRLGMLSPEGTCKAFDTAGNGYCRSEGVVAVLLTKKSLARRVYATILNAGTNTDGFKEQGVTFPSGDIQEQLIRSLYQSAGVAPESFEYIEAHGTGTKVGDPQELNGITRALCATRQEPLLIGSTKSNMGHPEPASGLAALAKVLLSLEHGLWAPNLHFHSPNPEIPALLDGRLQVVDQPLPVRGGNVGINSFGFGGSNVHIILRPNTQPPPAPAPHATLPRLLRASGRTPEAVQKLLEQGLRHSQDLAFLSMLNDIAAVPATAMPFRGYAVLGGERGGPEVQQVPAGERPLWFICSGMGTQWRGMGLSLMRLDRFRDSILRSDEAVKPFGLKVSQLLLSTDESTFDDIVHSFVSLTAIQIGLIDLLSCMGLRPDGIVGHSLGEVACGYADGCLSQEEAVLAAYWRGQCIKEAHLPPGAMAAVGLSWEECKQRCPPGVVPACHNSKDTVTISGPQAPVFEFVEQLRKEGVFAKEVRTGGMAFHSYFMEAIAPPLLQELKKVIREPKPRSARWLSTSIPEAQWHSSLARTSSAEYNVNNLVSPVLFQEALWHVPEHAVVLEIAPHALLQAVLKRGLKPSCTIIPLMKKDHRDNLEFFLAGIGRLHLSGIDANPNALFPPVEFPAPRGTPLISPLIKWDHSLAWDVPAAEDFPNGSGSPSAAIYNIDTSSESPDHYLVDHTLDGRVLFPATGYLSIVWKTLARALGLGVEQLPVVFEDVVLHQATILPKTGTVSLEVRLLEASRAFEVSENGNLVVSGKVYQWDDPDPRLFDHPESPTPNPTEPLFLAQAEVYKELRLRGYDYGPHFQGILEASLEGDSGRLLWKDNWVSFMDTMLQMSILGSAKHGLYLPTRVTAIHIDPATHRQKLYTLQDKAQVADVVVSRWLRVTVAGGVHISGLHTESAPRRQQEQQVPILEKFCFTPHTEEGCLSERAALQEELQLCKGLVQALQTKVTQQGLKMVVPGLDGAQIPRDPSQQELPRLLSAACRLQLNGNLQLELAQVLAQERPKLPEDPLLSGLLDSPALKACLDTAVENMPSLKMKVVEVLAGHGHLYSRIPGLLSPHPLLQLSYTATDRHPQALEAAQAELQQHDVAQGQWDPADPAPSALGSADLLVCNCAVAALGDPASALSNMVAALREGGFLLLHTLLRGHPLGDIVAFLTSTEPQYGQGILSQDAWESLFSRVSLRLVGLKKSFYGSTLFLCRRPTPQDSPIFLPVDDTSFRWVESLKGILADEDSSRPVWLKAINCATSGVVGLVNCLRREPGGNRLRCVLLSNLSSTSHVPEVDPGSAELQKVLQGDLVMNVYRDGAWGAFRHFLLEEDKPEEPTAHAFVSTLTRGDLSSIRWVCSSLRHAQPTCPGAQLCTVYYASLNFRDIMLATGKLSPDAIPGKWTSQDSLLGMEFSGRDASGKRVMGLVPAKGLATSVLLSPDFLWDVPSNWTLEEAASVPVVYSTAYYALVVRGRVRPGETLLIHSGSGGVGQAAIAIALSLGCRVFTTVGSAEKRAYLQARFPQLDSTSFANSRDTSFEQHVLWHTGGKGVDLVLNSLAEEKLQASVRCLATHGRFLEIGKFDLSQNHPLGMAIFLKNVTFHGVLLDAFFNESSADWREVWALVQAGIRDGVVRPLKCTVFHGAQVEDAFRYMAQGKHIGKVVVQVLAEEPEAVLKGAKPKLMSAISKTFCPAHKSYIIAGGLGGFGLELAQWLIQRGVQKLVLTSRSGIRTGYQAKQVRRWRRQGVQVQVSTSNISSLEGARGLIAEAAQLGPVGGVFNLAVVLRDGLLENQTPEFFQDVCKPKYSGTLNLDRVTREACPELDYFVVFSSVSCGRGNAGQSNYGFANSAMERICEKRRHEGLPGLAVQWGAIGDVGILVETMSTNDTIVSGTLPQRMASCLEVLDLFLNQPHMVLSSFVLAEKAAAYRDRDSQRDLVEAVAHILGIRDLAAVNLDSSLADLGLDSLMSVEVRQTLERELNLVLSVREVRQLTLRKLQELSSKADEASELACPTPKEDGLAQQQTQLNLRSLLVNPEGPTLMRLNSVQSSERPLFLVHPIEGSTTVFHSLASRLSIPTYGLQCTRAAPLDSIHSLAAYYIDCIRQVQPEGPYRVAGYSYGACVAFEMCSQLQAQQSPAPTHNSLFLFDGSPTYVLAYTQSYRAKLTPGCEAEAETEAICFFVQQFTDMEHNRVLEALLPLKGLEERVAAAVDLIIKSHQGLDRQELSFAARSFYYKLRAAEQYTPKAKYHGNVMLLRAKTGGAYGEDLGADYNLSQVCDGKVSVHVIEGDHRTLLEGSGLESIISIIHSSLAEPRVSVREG
rCAG binder: binds r(CAG) RNA repeats | r(CAG) RNA repeat, TO-PRO-1 dye displacement fluorescence | inhibition, % at 3 µM | hit rate 1.3% among 370,000 | AID 651821;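 active = inhibition above the plate cutoff, the mean of all test compounds on that plate plus 3 SD, cut at about 35% in these data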;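 also: 0% = DMSO alone and 100% = 100 µM mitoxantrone as full dye displacement; higher means more dye released from RNA so lower well fluorescence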
NR3A LBD binder: modulators (binders) of human NR3A ligand-binding domain. NR3A LBD differential scanning fluorimetry, Tm shift; 0% = protein alone, 100% = glycine-bound protein. Tm shift relative to glycine control, % at 25 µM. hit rate 2.5% among 340,000. AID 1259313;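 active = melting temperature shift of at least 10% of the positive control shift, at one fixed dose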
NadD block: NadD (S. aureus) enzyme inhibition; purified NadD enzyme, colorimetric absorbance read-out; inhibition, % at 20 µM; hit rate 0.78% among 360,000; AID 602399; in the data active = inhibition above about 26%
FAS-TE inh conf: FAS thioesterase (human) inhibition, confirmation. inhibition, % at 15 µM. hit rate 45% among 2,300. shares compounds with FAS-TE inh. recombinant FAS-TE, OMFH fluorogenic substrate, fluorescence. AID 624325;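 active = compounds inhibiting the enzyme by at least 50% at 15 µM in any one of the replicates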;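 also: 0% = enzyme with DMSO only and 100% = wells lacking enzyme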
* hit, by the source's call; · = no result shown. Shown are actives, neighbours in structure and some others; about 4.3% of the full set was active somewhere.

SMILES	FAS-TE inh	rCAG binder	NR3A LBD binder	NadD block	FAS-TE inh conf
Cc1cccc(CSc2nc3c(cc2C#N)CN(C)CC3)c1	-5.3	-3.7	-6.3	5.2	·
O=c1[nH]c2ccccc2n1C1CCN(Cc2ccc(-c3nc4ccccc4nc3-c3ccccc3)cc2)CC1	61.1*	11.2	·	18.8	3.5
CC(C)C(CN1CCC(C)(c2cccc(O)c2)[C@@H](C)C1)NC(=O)C1Cc2ccc(O)cc2CN1 (stereo partly drawn)	·	2.3	·	·	·
NC(Cc1ccccc1)[P+](=O)O (stereo not drawn)	·	0.9	·	·	·
Cc1cccc2nc(-c3ccccc3)c(-c3ccc(CN4CCC(n5c(=O)[nH]c6cc(Cl)ccc65)CC4)cc3)nc12	·	12.8	·	·	·
OC1CN2CCCC(O)C2C1O (stereo not drawn)	·	0.2	·	·	·
Cc1ccc(C(=O)NCCN2CCC3(CC2)C(=O)NCN3c2ccccc2)cc1	·	3.3	·	·	·
COc1ccc(Cn2c(O)c(/C=N/NC(=O)c3ccncc3)c(=O)[nH]c2=O)cc1	0.2	24.2	-2.2	2.4	·
O=c1[nH]c2ccccc2n1C1CCN(Cc2ccc(-c3nc4ccc(F)cc4nc3-c3ccccc3)cc2)CC1	63.1*	9.5	·	17.5	9.9
COC(=O)C1C(c2ccc(F)cc2)CC2CCC1N2C (stereo not drawn)	·	0.8	·	·	·
CC[C@H](C(N)=O)N1CCCC1=O	·	0.9	·	·	·
CCOC(=O)[C@]12Cc3cc(OC)ccc3[C@H]1N(Cc1ccccc1)C(=O)c1cc(F)c(F)cc12	28.8	0.0	12.9*	-3.7	·
N#Cc1ccc(NC(=S)N2Cc3ccc(Br)cc3-n3nncc3C2)cc1	·	7.0	·	·	·
COc1cccc(C(c2nnnn2-c2c(C)cccc2C)N2CCC(n3c(=O)[nH]c4ccccc43)CC2)c1OC (stereo not drawn)	81.7*	10.1	·	12.3	3.9
Cn1cc(C=C(C#N)C#N)c2ccccc21	62.8*	-2.4	-0.4	-0.6	-19.6
Cc1cc(C)cc(N2C(=O)NC(=O)/C(=C\c3cccn3-c3ccc(Cl)cc3)C2=O)c1	-6.1	8.5	1.5	25.2	·
CN1CCc2nc(SCc3ccccc3Br)c(C#N)cc2C1	53.9*	0.2	-0.7	24.2	44.6*
O=C(NN=Cc1ccc(N(CCCl)CCCl)cc1)c1cc(=O)[nH]c(=O)[nH]1	-1.4	2.1	8.2	5.3	·
COc1ccc(N2C(=O)CC(N3CCC(n4c(=O)[nH]c5ccccc54)CC3)C2=O)cc1 (stereo not drawn)	-5.3	-3.7	-1.3	-3.8	·
O=C(NC1CCCCC1)N1Cc2ccc(Br)cc2-n2nncc2C1	·	-0.5	·	·	·
COC(=O)C1(N(C)c2ccccc2)CCN(Cc2ccccc2)CC1	·	-0.1	·	·	·
CC(C)c1ccc(N2C(=O)NC(=O)/C(=C\c3cnc(-c4ccccc4)nc3)C2=O)cc1	-4.8	31.4	-1.7	4.4	·
O=C1C=CC(=O)C2C1C1(Cl)C(Cl)=C(Cl)C2(Cl)C1(Cl)Cl (stereo not drawn)	60.4*	7.7	-6.5	-4.8	57.4*
CCOC(=O)[C@]12Cc3cc(C)ccc3[C@H]1N(C(C)C)C(=O)c1ccccc12	56.8*	-0.2	·	-5.6	32.7
CN1c2ccc(Br)cc2[C@H]2NCC[C@H]2[C@H]1CO	·	5.3	·	·	·
SMILES	FAS-TE inh	rCAG binder	NR3A LBD binder	NadD block	FAS-TE inh conf
C=CCn1c(=O)c(C=Nc2c(OC)cccc2[N+](=O)[O-])c(O)n(CCCC)c1=O	70.4*	7.8	-5.6	1.5	20.0
O=C(NCCN1CCC2(CC1)C(=O)NCN2c1ccccc1)c1cc(C(F)(F)F)ccc1C(F)(F)F	·	-1.1	·	·	·
CCOC(=O)[C@]12Cc3cc(C)ccc3[C@H]1N(C1CCCCC1)C(=O)c1cc(OC)ccc12	84.8*	4.4	·	4.8	39.9*
O=Cc1cn(Cc2cccc([N+](=O)[O-])c2)c2ccccc12	54.8*	1.1	1.9	-2.8	58.8*
COC(=O)C1C(OC(=O)c2ccccc2)CC2CCC1[N+]2(C)C (stereo not drawn)	·	1.9	·	·	·
O=C1NCN(c2ccccc2)C12CCN(C(c1ccccc1OC(F)(F)F)c1nnnn1-c1ccc3c(c1)OCCO3)CC2 (stereo not drawn)	82.1*	6.5	·	19.7	29.8
O=C(NCCN1CCC2(CC1)C(=O)NCN2c1ccccc1)c1ccc(F)cc1F	·	1.2	·	·	·
CCOC(=O)[C@]12Cc3cc(OC)ccc3[C@H]1N(C1CCCCC1)C(=O)c1cc(OC)ccc12	62.1*	0.1	·	1.6	15.9
CC(C)C(NC(=O)OCc1ccccc1)P(=O)(Oc1ccccc1)Oc1ccccc1 (stereo not drawn)	·	2.5	·	·	·
C[C@H](Cc1ccc(OCC(=O)O)cc1)NC[C@H](O)c1cccc(Cl)c1	·	2.8	·	·	·
COC(=O)C1=C(c2cccc3c2S(=O)(=O)c2ccccc2-3)C[C@@H]2CC[C@H]1N2C(=O)N1CCc2cc(OC)c(OC)cc2C1	67.7*	3.9	-1.3	-1.3	31.0
NP(=O)(Oc1ccccc1Cl)Oc1ccccc1Cl	75.3*	-3.9	-0.4	-3.3	85.2*
COc1ccc([N+](=O)[O-])cc1N=Cc1c(O)n(CCc2ccccc2)c(=O)n(C(C)C)c1=O	72.4*	7.0	-2.5	-1.5	-3.3
Cc1ccc(N2C(=O)NC(=O)/C(=C\c3cc(C)n(-c4sc5c(c4C#N)CCCC5)c3C)C2=O)cc1	-11.8	10.9	-2.7	34.1*	·
COc1ccc(-n2nnnc2C(c2ccccc2OC(F)(F)F)N2CCC(n3c(=O)[nH]c4ccccc43)CC2)cc1 (stereo not drawn)	60.0*	6.4	·	23.5	2.4
CCOC(=O)[C@]12Cc3cc(C)ccc3[C@H]1N(CCC(=O)OC)C(=O)c1cc(OC)ccc12	24.8	2.6	·	3.1	·
Cc1ccccc1CCC[C@H](CC1CCCCC1)CN(C)C(=O)Oc1ccccc1	·	4.4	·	·	·
O=C(NCCN1CCC2(CC1)C(=O)NCN2c1ccccc1)c1ccc(OC(F)(F)F)cc1	·	2.5	·	·	·
CCOC(=O)[C@]12Cc3ccccc3[C@H]1N(C(C)C)C(=O)c1cc(OC)ccc12	35.2	-0.1	·	-0.4	·
COc1ccc(C(c2nnnn2-c2ccc3c(c2)OCCO3)N2CCC(n3c(=O)[nH]c4ccccc43)CC2)cc1 (stereo not drawn)	54.1*	11.9	·	13.0	15.0
CN(Cc1cccc(-c2cccnc2)c1)C(=O)Oc1ccc([N+](=O)[O-])cc1	51.4*	0.8	·	-6.1	24.7
S=C(NCCc1ccccc1)N1Cc2cc(Br)ccc2-n2nncc2C1	62.2*	1.1	·	-4.7	25.5*
N#Cc1ccc2nc(-c3ccc(CN4CCC(n5c(=O)[nH]c6cc(Cl)ccc65)CC4)cc3)c(-c3ccccc3)nc2c1	·	14.0	·	·	·
Cc1ccc(/C=C2\C(=O)NC(=S)N(c3ccc(F)cc3)C2=O)s1	-2.6	27.6	-2.8	32.0*	·
COc1ccc(-n2nnnc2C(c2ccccc2OC(F)(F)F)N2CCC3(CC2)C(=O)NCN3c2ccccc2)cc1 (stereo not drawn)	60.5*	6.9	·	14.4	31.1
N#CC(C#N)=NNc1ccc(-n2ccc(C(F)(F)F)n2)cc1	18.1	31.9	7.4	-5.9	·
Cc1ccc2nc(-c3ccc(CN4CCC(n5c(=O)[nH]c6ccccc65)CC4)cc3)c(-c3ccccc3)nc2c1	71.7*	10.9	·	25.0	11.6
CC(=O)N1c2ccccc2C(c2ccccc2)=NCC1C(=O)NCc1ccccc1 (stereo not drawn)	·	3.1	·	·	·

Screens: PubChem BioAssay, several laboratories
